Source: PubChem BioAssay
Where “and” joins values, the source holds several entries; their conditions need not be identical. Equal values may be shown once. Results filed as inconclusive are left out. For part of these data: Entries with a potency or affinity are not part of this list. Calls of active or inactive are those of the source.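 The calls were made as follows, unless noted: active = at least 20% inhibition of 6-phosphogluconate dehydrogenase activity; inactive = the rest.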

Legend:
[1] = blockers of polyQ-driven CASP3 activation – cell-based (AID 1583); details: polyglutamine-induced caspase-3 activation, cell assay; stronger effect = higher value;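 tested at 10 µM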
[2] = yeast 75Q aggregation reduction – 75Q-TubU reporter (AID 1593); details: Yeast 75Q polyglutamine aggregation reporter
[3] = restoration of touch response, mutant HTT neurons – whole organism, C. elegans mechanosensory neurons, N-terminal huntingtin (AID 1599); details: C. elegans polyQ-huntingtin mechanosensory neurons, stronger effect = higher value
[4] = blockers of cytochrome c efflux from mitochondria – biochemical, purified mitochondria (AID 1603); details: stronger effect = lower value;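 also: mouse liver mitochondria challenged with calcium chloride; signal normalized to the plate average as 100%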
[5] = polyglutamine aggregate formation blockers (AID 1604); details: polyglutamine-induced protein aggregation inhibition assay; stronger effect = higher value; tested at 2.5 µM
[6] = rescue of PC12 cells from polyQ htt toxicity – LDH release (AID 1610); details: PC12 mutant huntingtin toxicity, final LDH at 4 uM, stronger effect = lower value
[7] = glutamate transport activators, MN-1 cells, MN-1 cell line (AID 1612); details: MN-1 motor neuron cells, stronger effect = higher value;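 also: tested at 1 µM final; 0% = mean of DMSO vehicle wells on each plate; positive means more glutamate uptake than control and negative means less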
[8] = 75Q-TubH aggregate inhibition, S. cerevisiae, yeast (AID 1616); details: S. cerevisiae 75Q-TubH polyglutamine aggregation suppression; stronger effect = higher value
[9] = P. berghei load reduction in hepatocytes – cell-based, HepG2, luciferase luminescence, HepG2 viability, primary screen (AID 624349; in the data active = parasite load remaining mostly below about 12%, no sharp cut-off; inactive = mostly above about 10%;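 also: 100% = mean of DMSO negative control wells on the same plate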); details: P. berghei liver stage in HepG2, luciferase luminescence, concentration not given here; parasite load remaining: stronger effect = lower value; viability: measured here: HepG2 viability without parasites
[10] = molecular target: 6-phosphogluconate dehydrogenase, decarboxylating (Homo sapiens) (UniProt P52209); experiment: inhibition of human phosphogluconate dehydrogenase – biochemical, recombinant enzyme, NADPH absorbance, primary screen (AID 1159550); details: recombinant 6PGD, NADPH absorbance 341 nm; at 10 µM; stronger effect = higher value
[11] = tested on: Aerobactin synthetase IucA (Klebsiella pneumoniae hvKP1); experiment: IucA enzyme inhibition, primary screen, biochemical, Spectrum library (AID 1346200; call rule not given here;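 also: 100% = wells without compound and 0% = wells lacking enzyme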); details: malachite green pyrophosphate, A620, at 8 µM, stronger effect = lower value
[12] = viability loss with induced miR-34 in A549 – imaging, A549 dox-inducible miR-34, nuclei and caspase counts, primary screen (AID 1347080;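 active = compounds whose cell count with miR-34 switched on is under 0.7 times the count with it off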); details: A549 miR-34 inducible, Hoechst nuclei count, 48 h
[13] = MELAS cybrid and Rieske KO viability enhancers – cell-based, MELAS cybrids, Rieske KO mouse fibroblasts, CellTiter-Glo, primary screen (AID 1508586;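 active = mean z-score across replicates of 1.96 or higher in either the MELAS or the Rieske mutant cell line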;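 also: z relative to plate mean and SD of compound and empty wells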); details: low glucose
[14] = molecular target: NAD(+) hydrolase SARM1 (Homo sapiens) (UniProt Q6SZW1); experiment: blocking NAD cleavage by SARM1 SAM-TIR – cell lysate, NAD-Glo luminescence (AID 1508614;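 active = compound whose remaining NAD level is above about 45 nM, limit read from the data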;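 also: higher remaining NAD means stronger inhibition of SARM1 NADase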); details: SAM-TIR HEK293T lysate NADase, at 1 µM, stronger effect = higher value
[15] = molecular target: Mitogen-activated protein kinase 7 (Homo sapiens) (UniProt Q13164); experiment: Gal4-ERK5 driven luciferase induction – cell-based, HTS, primary screen (AID 1508626;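 active = luciferase signal above three times the same-plate solvent-only control wells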;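 also: luciferase driven by Gal4-ERK5 fusion binding five Gal4 sites before minimal TATA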); details: HeLa Gal4-ERK5 transactivation, 18 h, at 5 µM, stronger effect = higher value
[16] = galactose survival enhancers in mitochondrial complex I cybrids – cell-based, galactose medium, ATP luminescence, primary screen (AID 1645843;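 active = z-score of at least 1.8 in each of two replicates, scored against plate mean and spread of sample wells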;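 also: positive z means more ATP and so rescue of galactose-driven cybrid death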); details: complex I mutant cybrid cells, 72 h, stronger effect = higher value
[17] = viability loss in pontine glioma line – cell-based, SU-DIPG-XVII, MIPE5.0, CellTiter-Glo, qHTS, dose response (AID 1347060; cut-off not given, nearly all actives have AC50 up to about 26 µM;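 also: cells exposed to compound for 48 hours before viability readout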); details: CellTiter-Glo ATP luminescence
[18] = viability loss in pontine glioma line – cell-based, SU-DIPG-XIII, MIPE5.0, CellTiter-Glo, qHTS, dose response (AID 1347064; cut-off not given, nearly all actives have AC50 up to about 23 µM;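 also: cells exposed to compound for 48 hours before the viability read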); details: CellTiter-Glo ATP luminescence
[19] = viability loss in pontine glioma line – cell-based, SU-DIPG-XXV, MIPE5.0, CellTiter-Glo, qHTS, dose response (AID 1347065; cut-off not given, nearly all actives have AC50 up to about 26 µM;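 also: cells exposed to compound for 48 hours before ATP readout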); details: CellTiter-Glo ATP luminescence
[20] = JHH-DIPG-1 glioma cell viability, MIPE5.0 library, CellTiter-Glo luminescence, qHTS (AID 1347067; cut-off not given, nearly all actives have AC50 up to about 26 µM;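 also: cells exposed to compound for 48 hours before readout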); details: JHH-DIPG-1 glioma viability, CellTiter-Glo ATP luminescence
[21] = growth inhibition of DIPG cells – cell-based, MIPE5.0 library, qHTS (AID 1347068; cut-off not given, nearly all actives have IC50 up to about 30 µM;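 also: cells exposed to compound for 48 hours before viability readout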); details: SU-DIPG-XXV viability
[22] = molecular target: ATP-dependent translocase ABCB1 (Homo sapiens) (UniProt P08183); experiment: P-glycoprotein substrate transport blockade – cell-based (AID 377; in the data active = fluorescence slope change above about 50%); details: MDR1-expressing cells, fluorescent substrate accumulation slope; stronger effect = higher value; concentration not given here
[23] = compounds altering viability of human ES cells (AID 493140; call rule not given here;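 also: cells exposed to compounds for four days before counting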); details: human embryonic stem cell survival screen; stronger effect = higher value
[24] = measured here: relative caspase fold change +Dox/-Dox
[25] = measured here: total cells with miR-34 induction, stronger effect = lower value
[26] = measured here: total cells without miR-34 induction
[27] = MELAS cybrid survival, CellTiter-Glo 48 h, stronger effect = higher value
[28] = Rieske KO mouse fibroblast survival, CellTiter-Glo 72 h

Chain of Mitogen-activated protein kinase 7 (Homo sapiens) (Q13164 whole entry, looked up, the tested form may be a part): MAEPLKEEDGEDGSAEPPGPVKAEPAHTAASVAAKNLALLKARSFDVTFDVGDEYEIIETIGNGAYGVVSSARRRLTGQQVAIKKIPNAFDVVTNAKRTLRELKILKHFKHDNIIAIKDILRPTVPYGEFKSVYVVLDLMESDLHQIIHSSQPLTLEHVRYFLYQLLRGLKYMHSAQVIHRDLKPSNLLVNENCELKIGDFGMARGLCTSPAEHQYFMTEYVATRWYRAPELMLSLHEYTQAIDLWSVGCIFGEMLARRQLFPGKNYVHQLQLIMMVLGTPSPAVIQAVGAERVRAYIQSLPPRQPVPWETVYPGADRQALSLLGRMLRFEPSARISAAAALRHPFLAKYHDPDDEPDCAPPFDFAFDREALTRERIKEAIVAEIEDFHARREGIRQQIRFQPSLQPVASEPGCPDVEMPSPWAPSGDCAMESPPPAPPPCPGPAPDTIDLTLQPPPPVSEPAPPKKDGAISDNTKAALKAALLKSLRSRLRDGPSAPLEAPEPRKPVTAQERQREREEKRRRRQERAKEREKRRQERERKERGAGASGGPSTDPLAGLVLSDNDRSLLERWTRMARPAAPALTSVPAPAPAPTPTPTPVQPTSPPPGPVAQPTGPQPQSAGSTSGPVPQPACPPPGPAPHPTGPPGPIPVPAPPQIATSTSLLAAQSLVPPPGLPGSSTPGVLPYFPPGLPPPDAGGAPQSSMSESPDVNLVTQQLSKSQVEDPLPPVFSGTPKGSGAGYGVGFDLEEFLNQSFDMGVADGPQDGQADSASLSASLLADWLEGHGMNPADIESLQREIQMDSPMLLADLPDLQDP
Chain of 6-phosphogluconate dehydrogenase, decarboxylating (Homo sapiens) (P52209 whole entry, looked up): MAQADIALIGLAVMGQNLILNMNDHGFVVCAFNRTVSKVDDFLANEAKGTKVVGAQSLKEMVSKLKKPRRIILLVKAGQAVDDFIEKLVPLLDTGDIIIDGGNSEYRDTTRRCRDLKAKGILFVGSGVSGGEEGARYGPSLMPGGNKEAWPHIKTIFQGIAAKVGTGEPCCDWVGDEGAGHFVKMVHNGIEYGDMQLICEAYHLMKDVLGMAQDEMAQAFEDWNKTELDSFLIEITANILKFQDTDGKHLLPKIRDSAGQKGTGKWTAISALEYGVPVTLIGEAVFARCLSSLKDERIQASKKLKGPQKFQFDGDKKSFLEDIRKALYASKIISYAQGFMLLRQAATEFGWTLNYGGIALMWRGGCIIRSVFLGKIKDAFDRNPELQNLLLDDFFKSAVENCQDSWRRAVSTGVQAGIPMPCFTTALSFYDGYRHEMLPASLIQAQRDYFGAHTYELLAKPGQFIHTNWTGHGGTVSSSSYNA
Chain of NAD(+) hydrolase SARM1 (Homo sapiens) (Q6SZW1 whole entry, looked up, the tested form may be a part): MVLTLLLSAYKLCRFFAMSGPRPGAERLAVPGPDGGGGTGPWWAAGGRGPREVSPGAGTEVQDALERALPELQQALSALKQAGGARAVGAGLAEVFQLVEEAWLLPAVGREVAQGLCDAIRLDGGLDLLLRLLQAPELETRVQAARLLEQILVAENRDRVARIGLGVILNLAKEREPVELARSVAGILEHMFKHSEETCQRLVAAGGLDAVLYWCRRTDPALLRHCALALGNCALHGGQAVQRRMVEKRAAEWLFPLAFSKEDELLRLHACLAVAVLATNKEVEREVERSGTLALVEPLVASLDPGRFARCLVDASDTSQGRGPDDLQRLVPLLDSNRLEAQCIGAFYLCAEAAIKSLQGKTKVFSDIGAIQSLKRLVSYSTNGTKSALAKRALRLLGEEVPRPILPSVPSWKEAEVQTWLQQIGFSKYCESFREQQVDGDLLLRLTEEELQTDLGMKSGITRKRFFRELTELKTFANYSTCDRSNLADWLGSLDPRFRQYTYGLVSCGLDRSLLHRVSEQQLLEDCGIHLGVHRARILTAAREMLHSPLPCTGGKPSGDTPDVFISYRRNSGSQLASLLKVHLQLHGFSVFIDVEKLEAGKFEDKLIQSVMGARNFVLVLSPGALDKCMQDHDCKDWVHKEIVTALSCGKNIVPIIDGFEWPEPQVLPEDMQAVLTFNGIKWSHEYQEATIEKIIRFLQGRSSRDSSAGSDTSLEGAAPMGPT
Chain of ATP-dependent translocase ABCB1 (Homo sapiens) (P08183 whole entry, looked up): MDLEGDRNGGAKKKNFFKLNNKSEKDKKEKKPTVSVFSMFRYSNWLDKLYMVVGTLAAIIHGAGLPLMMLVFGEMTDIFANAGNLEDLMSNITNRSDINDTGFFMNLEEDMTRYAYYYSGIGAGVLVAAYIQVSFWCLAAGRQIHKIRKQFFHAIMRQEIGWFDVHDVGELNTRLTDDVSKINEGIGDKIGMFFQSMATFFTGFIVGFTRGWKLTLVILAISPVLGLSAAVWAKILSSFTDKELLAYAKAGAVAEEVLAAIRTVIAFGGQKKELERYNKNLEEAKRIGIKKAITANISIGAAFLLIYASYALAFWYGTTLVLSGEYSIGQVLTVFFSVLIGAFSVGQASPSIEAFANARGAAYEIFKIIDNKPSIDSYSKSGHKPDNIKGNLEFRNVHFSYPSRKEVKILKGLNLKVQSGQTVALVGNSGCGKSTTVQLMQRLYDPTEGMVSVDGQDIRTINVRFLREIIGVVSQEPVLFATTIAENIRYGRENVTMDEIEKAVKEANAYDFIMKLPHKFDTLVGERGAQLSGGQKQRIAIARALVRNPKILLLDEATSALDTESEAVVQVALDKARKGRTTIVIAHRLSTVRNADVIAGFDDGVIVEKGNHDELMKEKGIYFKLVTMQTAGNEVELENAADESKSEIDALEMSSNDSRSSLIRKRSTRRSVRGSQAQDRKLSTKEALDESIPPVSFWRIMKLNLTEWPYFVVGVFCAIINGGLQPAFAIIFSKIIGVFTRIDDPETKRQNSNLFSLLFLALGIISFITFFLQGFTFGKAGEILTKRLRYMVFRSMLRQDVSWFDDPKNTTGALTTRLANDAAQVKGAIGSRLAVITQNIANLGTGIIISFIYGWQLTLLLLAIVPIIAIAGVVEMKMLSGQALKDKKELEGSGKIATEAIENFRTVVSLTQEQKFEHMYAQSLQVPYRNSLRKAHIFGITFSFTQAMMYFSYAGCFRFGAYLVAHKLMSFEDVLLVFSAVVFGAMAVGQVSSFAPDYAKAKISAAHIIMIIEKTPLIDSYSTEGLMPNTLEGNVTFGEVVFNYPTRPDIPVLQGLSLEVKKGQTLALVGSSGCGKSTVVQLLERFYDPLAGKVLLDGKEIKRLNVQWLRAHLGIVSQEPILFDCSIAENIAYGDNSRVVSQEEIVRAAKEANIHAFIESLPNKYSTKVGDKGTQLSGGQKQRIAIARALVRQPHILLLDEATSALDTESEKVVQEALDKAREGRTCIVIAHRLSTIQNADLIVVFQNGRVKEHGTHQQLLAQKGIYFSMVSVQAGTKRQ

CC(=O)Oc1ccc(Cl)c2cccnc12
inhibition [1]: 11.4% | score [2]: 0.08 | rescue above control [3]: 7.46 | cytochrome c release ratio [4]: 1.44 | inhibition of aggregation [5]: 87.2% | normalised LDH release [6]: 1.08 | glutamate uptake change [7]: 14.2% | aggregation suppression score [8]: 0.0401 | parasite load remaining [9]: -5% (inactive) | viability [9]: 65.2% | inhibition [10]: -4.5% (inactive) | activity remaining [11]: 124% (inactive)

COc1ccc2c(c1)[C@]13CCCC[C@@H]1[C@H](C2)N(C)CC3
inhibition [10]: 2.05% (inactive) | fold change ([12]; stronger effect = lower value): 0.873 (inactive) and 0.843 (inactive) and 0.893 (inactive) | fold change [12, 24]: 2.02 and 0.727 and 1.27 | cell count [12, 25]: 9020 and 10500 and 9760 | cell count [12, 26]: 10300 and 12400 and 10900 | z-score [13, 27]: 0.326 (inactive) and 0.234 (inactive) | z-score [13, 28]: 0.302 and -0.256 | remaining NAD [14]: 10 nM (inactive) | luciferase signal [15]: 28 AU (inactive) | z-score [16]: -0.13 (inactive)

OCC(O)Cc1ccc2c(c1)OCO2 (configuration not stated)
inhibition [10]: 11.1% (inactive) | activity remaining [11]: 123% (inactive) | luciferase signal [15]: 16 AU (inactive)

CC(C)N1C(=O)c2ccccc2NS1(=O)=O
inhibition [10]: -1.1% (inactive) | activity remaining [11]: 106% (inactive) | luciferase signal [15]: 92 AU (inactive)

CC(C)[C@]12O[C@H]1[C@@H]1O[C@@]13[C@@]1(C)CCC4=C(COC4=O)[C@@H]1C[C@@H]1O[C@@]13C2=O
inhibition [10]: 3.27% (inactive) | AC50 [17]: 295 nM (active) | AC50 [18]: 263 nM (active) | AC50 [19]: 372 nM (active) | AC50 [20]: 132 nM (active) | IC50 [21]: 372 nM (active)

C[C@]12CCC(=O)C=C1C=C[C@@H]1[C@@H]2CC[C@@]2(C)[C@H]1CC[C@@]2(O)CCC(=O)O
fluorescence slope change [22]: 75% (active) | survival [23]: 19.2 (inactive) | parasite load remaining [9]: 48.7% (inactive) and 84.2% (inactive) | viability [9]: 45.8% and 86.3% | inhibition [10]: -4.06% (inactive) | fold change ([12]; stronger effect = lower value): 0.935 (inactive) | fold change [12, 24]: 1.18 | cell count [12, 25]: 8420 | cell count [12, 26]: 9010 | z-score [13, 27]: 0.754 (inactive) | z-score [13, 28]: 0.299

CCC(=O)O[C@H]1CC[C@H]2[C@@H]3CCC4=CC(=O)CC[C@]4(C)[C@H]3CC[C@]12C
survival [23]: 13.8 (inactive) | parasite load remaining [9]: 71.3% (inactive) and 54% (inactive) | viability [9]: 94.2% and 78.8% | inhibition [10]: 16.6% (inactive) | fold change ([12]; stronger effect = lower value): 0.875 (inactive) | fold change [12, 24]: 1.34 | cell count [12, 25]: 8190 | cell count [12, 26]: 9360 | z-score [13, 27]: -0.581 (inactive) | z-score [13, 28]: -0.301 | remaining NAD [14]: 10 nM (inactive) | luciferase signal [15]: 32 AU (inactive)
